# According to PubChem BioAssay AID1210 (NMMLSC, 2008):
# Unmarked numbers belong to inactive results. Calls of active or inactive are those of the source.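 The calls were made as follows: active = blocks over 70% of labeled estradiol binding at 10 µM, or over a set limit at 100 nM; inactive = the rest.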
# Target: Estrogen receptor beta (Homo sapiens) (UniProt Q92731)
# Test: ERbeta ligand binders by competition, primary screen, cell-based, Cos7 ERbeta-GFP, flow cytometry (AID 1210);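 also: 0% = DMSO vehicle wells and 100% = complete loss of labeled estradiol signal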
# Details: fluorescent estrogen binding, at 10 µM, hits give high values
# Sequence of Estrogen receptor beta (Homo sapiens) (Q92731 whole entry, looked up): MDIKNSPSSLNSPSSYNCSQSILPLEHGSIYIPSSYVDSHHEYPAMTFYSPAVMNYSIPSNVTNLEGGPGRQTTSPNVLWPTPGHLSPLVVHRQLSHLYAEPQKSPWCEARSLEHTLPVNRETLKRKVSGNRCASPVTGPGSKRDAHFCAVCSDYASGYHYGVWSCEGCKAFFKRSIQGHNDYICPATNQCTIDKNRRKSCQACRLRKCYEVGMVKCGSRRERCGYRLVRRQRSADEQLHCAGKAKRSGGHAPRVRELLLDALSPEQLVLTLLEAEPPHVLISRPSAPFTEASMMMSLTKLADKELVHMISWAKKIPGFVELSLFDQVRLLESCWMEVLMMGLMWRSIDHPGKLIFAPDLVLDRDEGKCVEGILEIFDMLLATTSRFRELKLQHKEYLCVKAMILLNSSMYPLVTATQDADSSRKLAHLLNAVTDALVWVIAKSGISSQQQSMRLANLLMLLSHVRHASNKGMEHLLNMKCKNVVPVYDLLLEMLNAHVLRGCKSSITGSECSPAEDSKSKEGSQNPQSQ
row,Structure (SMILES),inhibition
1,CCOC(=O)c1sc(NC(=O)c2ccc3ncsc3c2)nc1C,21%
2,Oc1ccc(-c2cn3cc(C(F)(F)F)ccc3n2)cc1,41%
3,Oc1ccc(-c2cn3c(n2)SCC3)cc1O,33%
4,COc1cc(OC)cc(C(=O)NC2CCN(C(=O)N3c4ccccc4Sc4ccccc43)CC2)c1,21%
5,COc1ccc(OC)c(/C=N/c2oc(-c3ccco3)c(-c3ccco3)c2C#N)c1,31%
6,COc1ccc(N=C2NC(=O)S/C2=C\c2ccc(N(C)C)cc2)cc1,59%
7,O=c1[nH]c(N/N=C/c2ccc(O)cc2)nc2ccccc12,34%
8,O=C(Oc1cccc(-c2cnc3ccccc3n2)c1)c1ccco1,9%
9,O=C(O)c1ccc2c(c1)[C@@H]1C=CC[C@@H]1[C@H](c1ccccn1)N2,0%
10,CSc1ccc(S(=O)(=O)Nc2cccc(F)c2)cc1,21% (active)
11,COc1ccc2c(c1)c(=O)oc1cc(OCC(=O)N3CCC(C)CC3)ccc12,52%
12,COc1ccc(OC)c(NC(=O)CSc2nc3ccccc3c3nc4ccccc4n23)c1,70%
13,CS(=O)(=O)c1ccc2nc(NC(=O)CCC(=O)c3cccs3)sc2c1,62%
14,O=C(COC(=O)CCOc1ccccc1)NCc1ccco1,54%
15,Nc1ccc2nc3n(c(=O)c2c1)CCC3,49%
16,Cc1ccc(-c2nn(-c3ccccc3)cc2CSC(=N)N)cc1,38%
17,CCCCn1c(NC(=O)CC)c(C#N)c2nc3ccccc3nc21,47%
